From PubChem BioAssay AID1463 (National Center for Advancing Translational Sciences (NCATS), 2008)
The whole screen tested about 280,000 compounds, of which about 2,600 (0.93%) were called active. Another 8% or so got no clear call; they are omitted. What follows is part of a selection rich in actives, with near analogues and random picks from the rest. Values without a mark were called inactive. The call rests on the fitted dose curve; in most records, active means well fitted curve in the direction sought with a large enough effect; inconclusive means small, poorly fitted or top-dose-only effect; inactive means flat fitted curve, though single readings scatter.

Assay: Counterscreen qHTS for Inhibitors of Tau Fibril Formation, Fluorescence Polarization; further: nearly all actives have a fitted effect of over 55% in size
Conditions: tau K18 P301L (four-repeat tau fragment) Alexa594 fluorescence, heparin fibrillization; series mostly up to 57.7 µM; activity change, negative = decrease: at the top concentration
How it was run: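 Human K18 P301L tau (15 uM unlabeled plus 0.24 uM Alexa 594-labeled, final) in 100 mM sodium acetate pH 7 was mixed with compound and 20 uM heparin and incubated 6 hr at 37 C.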
On the % scale 0 is the no-effect control and ±100 the full control effect; potency means the concentration at half of the fitted maximal effect; tags describe the fitted curve by direction and shape or compound fluorescence and quenching.

First: CSc1ccccc1-c1nnc(NC(=O)c2ccc3c(c2)OCCO3)o1
Second: O=C(NC1CC1)c1ccc2c(c1)NC(=O)c1ccccc1S2
The “activity change, negative = decrease” value of the first is higher: -1.25% for the first, -16.6% for the second.

Going from `CCCNC(=O)C1CCC(Cn2c(=O)c3sccc3n(Cc3ccccc3F)c2=O)CC1` (stereo not given) to `Cc1cccc(N2CCN(C(=O)CCSCc3ccccc3F)CC2)c1C`, the “activity change, negative = decrease” value falls from 9.61% to -13.6%.

Compared with `COc1ccc(NC(=O)CSc2nccn2C2CCCC2)cc1OC`, `COc1ccc(CCNC(=O)c2ccc(-n3c(C)cc4c3CCCC4)cc2)cc1OC` is lower in “activity change, negative = decrease” value: -6.75% for the first, -19% for the second.

First: Cn1c(=O)c2c(ncn2CC(=O)Nc2cccc(C(F)(F)F)c2)n(C)c1=O
Second: CCOC(=O)c1cccc(NC(=O)Cn2cnc3nc4c(cc3c2=O)CCCC4)c1
The “activity change, negative = decrease” value of the first is lower: -20% for the first, -12.6% for the second.

Going from `CC(C)(C)c1ccc(NC(=O)NCc2ccco2)cc1` to `CCCCNC(=O)CCNC(=O)c1ccc(C(C)(C)C)cc1`, the “activity change, negative = decrease” value rises from -22.4% to -8.92%.

Going from `COc1ccc(NC(=O)COCc2cc(-c3ccco3)on2)cc1` to `COc1ccc(NC(=O)CSc2nc3ccccc3[nH]2)cc1`, the “activity change, negative = decrease” value falls from -5.46% to -24.6%.

Going from `Cc1ccc(NC(=O)CSc2nc3ccccc3c3nc(CCn4cncc4C)nn23)cc1F` to `Cc1ccc(NC(=O)c2cc(-c3ccc(C)o3)nc3ccccc23)nc1`, the “activity change, negative = decrease” value falls from 4.76% to -11.4%.

First: Cc1nc(N2CCC(C)CC2)c2c(C)c(C(=O)Nc3cc(F)ccc3C)sc2n1
Second: Cc1c(C(=O)Nc2ccccc2)sc2nc3n(c(=O)c12)CCCCC3
The “activity change, negative = decrease” value of the first is higher: -5.83% for the first, -18.3% for the second.

Going from `COc1ccc(-n2nc(C(=O)NCCc3ccc(Cl)cc3)c3c4ccccc4n(C)c3c2=O)cc1Cl` to `COc1ccc(CCNC(=O)c2ccc3c(c2)nc(C)n3-c2ccc(Br)cc2)cc1OC`, the “activity change, negative = decrease” value rises from -6.96% to -4.98%.

First: CC1CCC(N2CC(=O)N(CCC3=CCCCC3)C(c3ccc(F)cc3)C2=O)CC1 (stereo not given)
Second: O=C(CCn1ccc2cc(S(=O)(=O)N3CCCC3)ccc21)NCc1cccc(Cl)c1
The “activity change, negative = decrease” value of the first is higher: 0.383% for the first, -25.8% for the second.

Going from `CC(C)(C)OC(=O)N1CCC(c2c(C(=O)N3CCN(c4cccc(Cl)c4)CC3)cnn2-c2cccc(Cl)c2)CC1` to `Cc1ccc2nc(N3CCN(c4cccc(Cl)c4)CC3)c3nnnn3c2c1`, the “activity change, negative = decrease” value falls from -9.84% to -17.8%.

Compared with `Cc1cc(O)ccc1-c1cnc2ccccc2n1`, `O=c1c(-c2ccccc2)coc2cc(O)ccc12` is higher in “activity change, negative = decrease” value: -23.3% for the first, -0.968% for the second.

Compared with `CC(=O)Nc1cccc(/C(C)=N/NC(=O)c2ccccc2Cl)c1`, `Cc1ccccc1CNC(=O)c1cccc(NC(=O)c2nsc3ccccc23)c1` is lower in “activity change, negative = decrease” value: -8.65% for the first, -28.9% for the second.

Compared with `CCN(CCCNC(=O)c1cc2c(=O)n(CC)c3ccccc3c2s1)Cc1ccccc1`, `Cc1nc2ccn(Cc3cccs3)c(=O)c2cc1C(=O)NCc1ccc(Cl)cc1` is higher in “activity change, negative = decrease” value: -15.7% for the first, -12.3% for the second.

First: Cc1c(NC(=O)C(C)(C)C)cccc1-c1nc2ccccc2s1
Second: COc1cccc(Nc2nc3ccccc3c3nncn23)c1
The “activity change, negative = decrease” value of the first is higher: -15.3% for the first, -28.2% for the second.

Compared with `Cc1c(O)cc(O)c2c(=O)c(-c3ccc(O)cc3)coc12`, `Oc1ccc(-c2nc3ccc(Cl)cn3c2Nc2ccc3c(c2)OCO3)cc1` is lower in “activity change, negative = decrease” value: 1.54% for the first, -29.6% for the second.

Compared with `COc1ccc(-c2nnc(SCC(=O)Nc3ccc(C(C)C)cc3)nc2-c2ccc(OC)c(OC)c2)cc1OC`, `COc1ccc(C2CC(=O)Nc3cc(C)c(C)cc32)c(OC)c1OC` (stereo not given) is higher in “activity change, negative = decrease” value: -20.8% for the first, -17.8% for the second.

Going from `Cc1ccc2nc(-c3cccnc3)c(NC3CCCC3)n2c1` to `COc1ccccc1Oc1nc(-c2cccnc2)nc2ccccc12`, the “activity change, negative = decrease” value falls from -14.6% to -19.1%.

Compared with `O=C(N/N=C/c1ccc([N+](=O)[O-])cc1)C(=O)N1CCCC1`, `NC(=S)N/N=C/c1ccc([N+](=O)[O-])cc1` is lower in “activity change, negative = decrease” value: 4.17% for the first, -0.488% for the second.

Going from `CCS(=O)(=O)N1CCc2cc(C(=O)N3CCN(c4ccccc4OC)CC3)ccc21` to `CCC(=O)N1CCc2cc(CNS(=O)(=O)c3ccc(Br)s3)ccc21`, the “activity change, negative = decrease” value rises from -8.44% to -5.99%.

With `CC(C)(C)c1ccc(C(=O)NCCC(=O)NCc2ccco2)cc1` the Potency was 14.1 µM [quencher] (active).
For `Cc1ccc(NC(=O)Nc2sc3nc4n(c(=O)c3c2C)CCC(C)CC4)c(Cl)c1` (stereo not given), the Potency was 7.08 µM [quencher] (active).
In the case of `Cc1ccc(Nc2nc(-c3ccc(O)cc3O)cs2)nc1`, the Potency is reported as 8.91 µM [quencher] (active).
In the case of `C/C(=N\Nc1cccc(C(=O)O)c1)c1ccc2c(c1)Nc1ccccc1S2`, the Potency is reported as 11.2 µM [quencher] (active).
With `CC(C)=CCc1c(O)c(CC=C(C)C)c2occ(-c3ccc(O)cc3)c(=O)c2c1O` the Potency was 15.8 µM [quencher] (active).
In the case of `Cc1ccc2nc(-c3ccc(O)cc3)c(Nc3ccc4c(c3)OCO4)n2c1`, the Potency is reported as 17.8 µM [quencher] (active).
With `O=[N+]([O-])c1ccc(N/N=C/c2ccccc2)cc1` the Potency was 8.91 µM [quencher] (active).
For `COc1cccc(-c2nc(Nc3ccncc3)c3ccccc3n2)c1`, the Potency was 10 µM [quencher] (active).
In the case of `O=C1c2ccccc2C2=Nc3ccccc3SC(c3ccccc3F)C12` (stereo not given), the Potency is reported as 5.62 µM [quencher] (active).
With `COc1ccc(C2Sc3ccccc3NC3=C2C(=O)c2ccccc23)c(OC)c1OC` (stereo not given) the Potency was 6.31 µM [quencher] (active).
